BoNT F protease: BoNT/F light chain protease inhibitors, primary screen, biochemical, flow cytometry, MLPCN library. Multiplex microsphere protease cleavage assay. inhibition, % at 10 µM. actives 0.22% (n = 360,000); in the data active = inhibition above about 35%, passing the limit was not always enough; inconclusive = no clear call, values can overlap the other calls
Autofluor counter: compound fluorescence in toxin protease inhibitor counterscreen. compound autofluorescence counterscreen, microsphere flow cytometry; hits give high values. fluorescence intensity (test concentration not listed). actives 3.1% (n = 360,000). AID 624483; in the data active = fluorescence intensity above about 16000; inconclusive = no clear call, values can overlap the other calls
Anthrax LF prot: Bacillus anthracis LF protease inhibitors, primary screen, biochemical, multiplex microsphere, MLPCN library | Lethal factor (Bacillus anthracis), P15917 | inhibition, % at 10 µM | AID 588501, 2011 | multiplex microsphere protease cleavage assay | actives 0.12% (n = 360,000); in the data active = inhibition above about 30%; inconclusive = no clear call, values can overlap the other calls
Target sequence (P15917 whole entry, looked up): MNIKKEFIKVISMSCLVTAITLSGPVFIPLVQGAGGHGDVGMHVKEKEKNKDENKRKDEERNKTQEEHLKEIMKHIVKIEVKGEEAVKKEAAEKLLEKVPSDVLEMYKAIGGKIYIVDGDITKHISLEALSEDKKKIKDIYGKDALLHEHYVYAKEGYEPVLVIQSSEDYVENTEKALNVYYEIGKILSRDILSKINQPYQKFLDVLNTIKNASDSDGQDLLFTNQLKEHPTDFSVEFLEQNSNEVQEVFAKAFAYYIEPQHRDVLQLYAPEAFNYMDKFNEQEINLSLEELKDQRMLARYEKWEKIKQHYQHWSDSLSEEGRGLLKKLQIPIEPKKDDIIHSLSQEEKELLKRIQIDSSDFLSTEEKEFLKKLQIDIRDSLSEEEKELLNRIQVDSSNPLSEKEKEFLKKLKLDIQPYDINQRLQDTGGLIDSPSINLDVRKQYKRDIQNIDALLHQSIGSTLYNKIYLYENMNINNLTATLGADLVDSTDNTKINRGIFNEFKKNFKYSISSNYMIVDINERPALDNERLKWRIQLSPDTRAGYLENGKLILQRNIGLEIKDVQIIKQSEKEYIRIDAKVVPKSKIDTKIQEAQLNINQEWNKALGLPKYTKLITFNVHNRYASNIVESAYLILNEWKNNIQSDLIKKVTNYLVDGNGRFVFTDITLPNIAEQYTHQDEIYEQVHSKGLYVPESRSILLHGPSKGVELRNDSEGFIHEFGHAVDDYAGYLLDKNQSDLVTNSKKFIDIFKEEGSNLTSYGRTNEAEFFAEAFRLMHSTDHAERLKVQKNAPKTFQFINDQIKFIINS
BoNT-A LC inh2: BoNT/A light chain protease inhibitors, primary screen, biochemical, flow cytometry, MLPCN library; multiplex microsphere protease substrate cleavage; AID 588499, 2011; Botulinum neurotoxin type A light chain protease (Clostridium botulinum A str. ATCC 3502); inhibition, % at 10 µM; actives 0.17% (n = 360,000); in the data active = inhibition above about 30%; inconclusive = no clear call, values can overlap the other calls
BoNTA LC inh 2: BoNT/A light chain protease inhibitors, confirmation, biochemical, flow cytometry, cherry pick 2; inhibition, % at 10 µM; shares compounds with BoNT-A LC inh2; multiplex microsphere protease cleavage assay; actives 10% (n = 150); in the data active = inhibition above about 24%
LF protease CP2: Bacillus anthracis LF protease inhibitors, confirmation, biochemical, multiplex microsphere. shares compounds with BoNT-A LC inh2. multiplex microsphere protease cleavage assay. inhibition, % at 10 µM. actives 7% (n = 150). AID 602327, 2012
BoNT-F LC CP2: BoNT/F light chain protease inhibitors, confirmation, biochemical, flow cytometry, cherry pick 2 | shares compounds with BoNT-A LC inh2 | multiplex microsphere protease cleavage assay | inhibition, % at 10 µM | actives 7% (n = 150)
Hits are given with their value; - = inactive; ? = inconclusive; . = no result shown. Shown are actives, neighbours in structure and some others; about 3.5% of the full set was active somewhere. Rule as the data show it, unless noted: active = inhibition above about 25%; inactive = the rest.

SMILES	BoNT F protease	Autofluor counter	Anthrax LF prot	BoNT-A LC inh2	BoNTA LC inh 2	LF protease CP2	BoNT-F LC CP2
Cc1cc2cc(CNC(=O)Nc3cccc(Cl)c3)ccc2n1C	-	-	-	48.4	-	-	-
CCOc1ccccc1OCC(=O)OCC(=O)c1c(C)[nH]c2ccccc12	-	-	-	-	-	-	-
Cc1nc2ccc(NC(=O)c3cccc(S(=O)(=O)N4CC(C)OC(C)C4)c3)cc2s1 (stereo not drawn)	-	-	30.5	-	-	-	-
Cc1ccccc1NP1(=O)OCCCN1Cc1ccccc1Cl (stereo not drawn)	-	-	-	-	.	.	.
Cc1ccccc1-n1nnnc1Sc1nnnn1-c1ccccc1	-	-	-	-	.	.	.
COc1ccc(-c2oc3c(OC)c(OC)c(OC)c(O)c3c(=O)c2OC)cc1OC	-	-	33.8	38.6	-	-	-
NC(=O)c1ccc(NC(=O)COC(=O)/C=C/c2ccc3c(c2)OCO3)cc1	-	-	-	-	.	.	.
Cc1cc(C)c(S(=O)(=O)NCc2ccc3c(c2)cc(C)n3C)c(C)c1	-	-	-	77.5	-	-	-
CC1=C(C(=O)Nc2ccccc2)C(c2ccc(C)o2)n2ncnc2N1 (stereo not drawn)	-	-	-	-	.	.	.
Cc1cc2cc(CNS(=O)(=O)c3ccc4ccccc4c3)ccc2n1C	-	-	-	47.2	-	-	-
Cc1cccc(C(=O)OCC(=O)c2c(C)[nH]c3ccccc23)c1O	-	-	-	-	-	-	-
CC(C)n1c(SCC(=O)N2CCN(C)CC2)nc2c1c(=O)n(C)c(=O)n2C	-	-	-	-	.	.	.
C[C@H](CO)N1C[C@H](C)[C@H](CN(C)S(=O)(=O)c2cccs2)OCc2cnnn2CCCC1=O	-	-	-	-	.	.	.
COc1ccccc1N1CCN(c2ccc3c(c2)S(=O)(=O)c2cccc(C(=O)NCc4ccc(F)cc4)c2C3=O)CC1	-	-	-	-	-	-	-
Cn1c(SCC(=O)NCc2cccs2)nnc1-c1cccs1	-	-	-	-	.	.	.
COc1ccc(NC(=O)c2cc(S(=O)(=O)N3CCCC3)ccc2C)cn1	73.3	-	44.9	-	-	-	-
CCCc1cc2c(cc1N(C)S(=O)(=O)c1ccccc1)OCO2	-	-	-	-	.	.	.
Clc1ccsc1-c1ccnc(-n2cccc2)n1	-	-	-	-	.	.	.
COc1ccc2cc(C3=CC(=O)CC(C)(C)C3=O)ccc2c1	-	-	32.1	-	-	-	-
O=C(NCC1CCCCC1)c1ccc2nc([C@@H]3O[C@H](CO)[C@H](O)[C@H](O)[C@H]3O)[nH]c2c1	-	-	-	-	.	.	.
COc1cccc(S(=O)(=O)Nc2ccc(C(=O)NCc3ccco3)cc2)c1	-	-	-	-	.	.	.
CCCCCCCCC(c1nc2cc(C)c(C)cc2[nH]1)n1c(=O)c(-c2ccccc2Br)nc2ccccc21 (stereo not drawn)	-	-	-	-	28.1	-	-
Cc1cc(Br)ccc1SCC(=O)OCC(=O)Nc1ccc2[nH]c(=O)[nH]c2c1	61.8	-	36.3	-	-	-	-
O=C(NCc1ccc(OC(F)(F)F)cc1)c1cccc2c1C(=O)c1ccc(N3CCC(Cc4ccccc4)CC3)cc1S2(=O)=O	-	-	-	-	-	-	-
Cc1cc2cc(CNC(=O)c3ccc(S(=O)(=O)N4CCOCC4)cc3)ccc2n1C	-	-	-	80.7	-	-	-
SMILES	BoNT F protease	Autofluor counter	Anthrax LF prot	BoNT-A LC inh2	BoNTA LC inh 2	LF protease CP2	BoNT-F LC CP2
CN1CCc2nc(SCC(=O)Nc3ccc(Cl)cc3)c(C#N)cc2C1	-	-	-	-	.	.	.
COc1cc(C(C#N)N2CCC(c3ccccc3)=N2)ccc1O (stereo not drawn)	-	-	-	-	.	.	.
CC(=O)Nc1ccc(S(=O)(=O)NCc2ccc3c(c2)cc(C)n3C)cc1	-	-	-	71.8	-	-	-
Cn1ccc2c(-c3ccc(F)cc3F)cc3c(c21)C1CCC3C1 (stereo not drawn)	-	-	-	-	-	-	-
Cn1ccc2c(-c3cccc4ccccc34)cc3c(c21)C1CCC3C1 (stereo not drawn)	-	-	-	-	-	-	-
Cc1cc2cc(CNC(=O)c3ccc(S(=O)(=O)N4CCCCC4)cc3)ccc2[nH]1	-	-	-	44.3	-	-	-
CC(=C\C(=O)O)/C(=C\c1cccc2ccccc12)C(=O)O	-	-	-	-	.	.	.
N#CC(CCc1ccccc1[N+](=O)[O-])(CCc1ccccc1[N+](=O)[O-])C(N)=O	-	-	-	-	.	.	.
CN(CC(=O)Nc1ccc(Cl)c(C(F)(F)F)c1)C(=O)CCCNC(=O)c1ccc(Cl)cc1	?	-	-	-	.	.	.
c1ccc2c(c1)ccn2CCCN1CCCCC1	-	-	-	-	.	.	.
CCN(CC)c1ccc2cc(S(=O)(=O)c3ccc(C)cc3)c(=O)oc2c1	-	-	-	-	-	-	-
Cc1cc2cc(CNC(=O)c3ccc(S(=O)(=O)N(C)C)cc3)ccc2n1C	-	-	-	81.6	-	-	-
Cn1ccc2c(-c3ccc(F)nc3)cc3c(c21)C1CCC3C1 (stereo not drawn)	-	-	37.2	50.3	33.4	32.2	-
COc1ccc(C(=O)CSc2nnc(CN3CCCCC3)n2-c2ccc(F)cc2)cc1OC	-	-	-	-	.	.	.
Cn1ccc2c(-c3cncc4ccccc34)cc3c(c21)C1CCC3C1 (stereo not drawn)	-	-	29.6	47.6	-	-	-
O=C(Nc1nccs1)C1(c2ccc(Cl)cc2)CC1	-	-	-	-	.	.	.
CC(=O)N(C(C)=O)c1c(N2CCCC2)c2ccccc2oc1=O	-	-	-	-	.	.	.
CCCCC(c1nc2ccccc2[nH]1)n1c(=O)c(-c2ccccc2)nc2cc(C)c(C)cc21 (stereo not drawn)	-	-	34.0	30.3	-	-	-
CCN1CCN(c2nc3c(c(=O)[nH]c(=O)n3C)n2CCCSc2ncccn2)CC1	-	-	-	-	.	.	.
CCN(CC)C(=O)C1CCCN(C/C=C/c2ccccc2[N+](=O)[O-])C1 (stereo not drawn)	-	-	-	-	.	.	.
Cc1noc(C)c1C(=O)N(CC(C)C)c1nc2ccccc2s1	-	-	-	-	.	.	.
O=C(CSc1nc(=O)n(CCCN2CCOCC2)c2c1CCC2)Nc1ccc([N+](=O)[O-])cc1	-	-	-	-	.	.	.
